# WRN helicase inh-1 = qHTS for Inhibitors of WRN Helicase; Bifunctional 3'-5' exonuclease/ATP-dependent helicase WRN (Homo sapiens), Q14191; WRN helicase unwinding, fluorescent forked duplex, kinetic; Potency, µM (series often up to 114 µM), inactives show at the top dose activity change, negative = inhibition, hits mostly inhibitors; 360,000 compounds, 0.46% hits; AID 651768, 2012; also: potency is read from the fitted curve at half-maximal effect; % is scaled to controls: 0 for no effect and ±100 for the full control effect; nearly all actives have a fitted effect of over 55% in size
#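 Primary qHTS, 1536-well format. 20 nM WRN + compound, 15 min RT; start with 100 nM forked fluorophore/quencher duplex, 2 mM ATP (final); kinetic read ex 525/em 598 nm.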
# POLK inh = qHTS for Inhibitors of Polymerase Kappa | purified Pol kappa, fluorescent DNA synthesis assay, 10 min | DNA polymerase kappa (Homo sapiens), Q9UBT6 | Potency, µM (top dose mostly 107 µM), for inactives: at the highest dose activity, negative = inhibition, hits mostly inhibitors | 400,000 compounds, 0.53% hits | AID 588579, 2011; also: potency is read from the fitted curve at half-maximal effect; % is scaled to controls: 0 for no effect and ±100 for the full control effect
#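 Enzyme at 10 nM met test compounds for 15 min at room temperature. Substrate addition (50 nM final) began the reaction, which was monitored by fluorescence at 0 and 10 min.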
# POLI inh = qHTS for Inhibitors of Polymerase Iota; DNA polymerase iota (Homo sapiens), Q9UNA4; Pol iota fluorescent replication assay, 10 min; Potency, µM (top dose mostly 115 µM), for inactives: at the highest dose activity, negative = inhibition, actives largely listed as inhibitors; 390,000 compounds, 1% hits; AID 588590, 2011; also: potency is read from the fitted curve at half-maximal effect
#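 Pol iota at 10 nM preincubated 15 min with compounds at room temperature; reaction started with fluorescent substrate, 50 nM final. Fluorescence read kinetically at 0 and 10 min; buffer-only wells as negative control.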
# POLH inh = qHTS for Inhibitors of Polymerase Eta. recombinant Pol eta, fluorescent DNA replication assay. Potency, µM (highest dose often 114 µM), without a hit: at the top dose activity change, negative = inhibition, hits mostly inhibitors. 390,000 compounds, 1.2% hits. AID 588591, 2011; also: potency is read from the fitted curve at half-maximal effect; % is scaled to controls: 0 for no effect and ±100 for the full control effect
#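 Pol eta at 10 nM preincubated with compounds 15 min at room temperature; reaction started with fluorescent substrate (50 nM final) and read kinetically at 0 and 10 min.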
# POLB inh = qHTS Assay for Inhibitors of DNA Polymerase Beta. P06746. Pol beta primer extension/strand displacement, fluorescence kinetic. Potency, µM (highest dose often 114 µM), for the others: at the top dose activity change, negative = inhibition, hits mostly inhibitors. 340,000 compounds, 1.3% hits. AID 485314, 2010; also: potency is read from the fitted curve at half-maximal effect; % is scaled to controls: 0 for no effect and ±100 for the full control effect
#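 Pol beta (10 nM) and compounds were preincubated 15 min at room temperature, then 50 nM substrate (final) started primer extension/strand displacement. Reads were taken at 0 and 10 min; concentration-response data were fitted to a four-parameter Hill equation.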
# PI5P4K alpha inh = qHTS for Inhibitors of phosphatidylinositol 5-phosphate 4-kinase (PI5P4K). Phosphatidylinositol 5-phosphate 4-kinase type-2 alpha (Homo sapiens), P48426. PI5P4Kalpha enzyme, ADP-Glo luminescence, 60 min; hits give low values. max response, %. 330,000 compounds, 1.2% hits. AID 652105, 2013; active = max response of -50% or lower; inconclusive = between -30% and -50%; inactive = -30% or higher; also: value at the top dose of about 77 µM; % is scaled to controls: 0 for no effect and ±100 for the full control effect
#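 ADP-Glo luminescence end-point after a 60 min room-temperature kinase reaction. PI5P4Kalpha and substrate in HEPES pH 7.4 buffer with EGTA, 0.1% CHAPS and 5% DMSO; ATP at 5 microM final.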
# WRN helicase inh-2 = qHTS for Inhibitors of WRN Helicase: Confirmatory Assay for Cherry-picked Compounds | shares compounds with WRN helicase inh-1 | WRN helicase DNA unwinding, fluorescence kinetic | Potency, µM (titrated, usually from 57.1 µM), without a hit: at the highest dose activity, negative = inhibition, hits mostly inhibitors | 610 compounds, 63% hits | AID 720497, 2013; also: potency is read from the fitted curve at half-maximal effect; nearly all actives have a fitted effect of over 65% in size
# TO DNA binding = qHTS for Inhibitors of WRN Helicase: Thiazole Orange DNA Binding Counterscreen; shares compounds with WRN helicase inh-1; thiazole orange DNA binding displacement, fluorescence; Potency, µM (highest dose often 57.1 µM), for inactives: top-dose activity change, negative = inhibition, most hits filed as inhibitors; 610 compounds, 10% hits;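 also: drop in dye fluorescence marks compound binding to DNA; potency is read from the fitted curve at half-maximal effect; % is scaled to controls: 0 for no effect and ±100 for the full control effect; nearly all actives have a fitted effect of over 60% in size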
# BLM counter = qHTS for Inhibitors of WRN Helicase: BLM Helicase Counterscreen for WRN Inhibitors; shares compounds with WRN helicase inh-1; Potency, µM (highest dose often 57.1 µM), without a hit: at the top dose activity change, negative = inhibition, usual class: inhibitors; Recombinant BLM helicase DNA unwinding, red fluorescence; 610 compounds, 60% hits; also: potency is read from the fitted curve at half-maximal effect; nearly all actives have a fitted effect of over 60% in size
# Target sequence (P54132 whole entry, looked up): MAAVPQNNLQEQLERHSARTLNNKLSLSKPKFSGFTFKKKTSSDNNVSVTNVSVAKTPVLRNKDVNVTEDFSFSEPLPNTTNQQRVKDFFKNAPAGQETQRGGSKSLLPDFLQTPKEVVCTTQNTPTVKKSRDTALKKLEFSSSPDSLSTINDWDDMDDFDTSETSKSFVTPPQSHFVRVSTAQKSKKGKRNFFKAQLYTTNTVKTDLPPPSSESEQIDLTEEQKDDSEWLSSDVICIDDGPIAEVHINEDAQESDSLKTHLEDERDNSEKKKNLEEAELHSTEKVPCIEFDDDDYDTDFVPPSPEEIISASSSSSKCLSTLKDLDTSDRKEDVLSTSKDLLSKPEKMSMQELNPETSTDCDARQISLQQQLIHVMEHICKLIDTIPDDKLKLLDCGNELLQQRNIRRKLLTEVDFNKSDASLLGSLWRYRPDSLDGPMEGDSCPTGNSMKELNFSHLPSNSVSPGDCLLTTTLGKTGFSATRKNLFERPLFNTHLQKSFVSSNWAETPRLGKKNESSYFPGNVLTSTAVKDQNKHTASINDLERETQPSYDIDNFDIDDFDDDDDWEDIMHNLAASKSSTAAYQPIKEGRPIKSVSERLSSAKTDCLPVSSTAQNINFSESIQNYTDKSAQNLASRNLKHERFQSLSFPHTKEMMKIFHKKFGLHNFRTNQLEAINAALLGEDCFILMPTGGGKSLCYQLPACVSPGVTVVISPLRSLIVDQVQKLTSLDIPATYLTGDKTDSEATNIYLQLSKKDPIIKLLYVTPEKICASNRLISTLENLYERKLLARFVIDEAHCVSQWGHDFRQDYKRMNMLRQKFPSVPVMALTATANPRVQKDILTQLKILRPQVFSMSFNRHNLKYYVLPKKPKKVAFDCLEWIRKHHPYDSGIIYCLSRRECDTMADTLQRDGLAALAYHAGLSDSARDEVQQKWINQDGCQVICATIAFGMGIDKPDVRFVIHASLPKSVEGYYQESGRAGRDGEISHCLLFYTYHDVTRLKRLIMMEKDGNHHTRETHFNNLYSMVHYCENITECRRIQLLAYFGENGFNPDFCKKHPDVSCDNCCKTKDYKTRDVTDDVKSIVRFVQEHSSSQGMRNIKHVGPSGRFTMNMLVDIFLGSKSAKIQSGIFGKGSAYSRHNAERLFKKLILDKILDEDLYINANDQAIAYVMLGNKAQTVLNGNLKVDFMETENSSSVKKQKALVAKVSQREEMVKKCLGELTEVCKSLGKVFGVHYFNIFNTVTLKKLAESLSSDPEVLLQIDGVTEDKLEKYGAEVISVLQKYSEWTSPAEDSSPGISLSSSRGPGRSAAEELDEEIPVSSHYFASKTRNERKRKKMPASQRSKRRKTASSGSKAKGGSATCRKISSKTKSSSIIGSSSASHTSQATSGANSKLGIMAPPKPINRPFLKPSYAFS
# Active calls of the source: *; i = inactive; ? = inconclusive; · = no result given; [ ] = dose if it differs, or a comment. Hits are enriched below; roughly 2.8% of the tested compounds scored in any of these assays. Unless noted, calls follow the shape of the dose curve; as a rule, active = well fitted curve in the direction sought with a large enough effect; inconclusive = small, poorly fitted or top-dose-only effect, or another doubt; inactive = no such curve, though single readings can be large; an effect the other way counts as inactive or inconclusive.
SMILES,WRN helicase inh-1,POLK inh,POLI inh,POLH inh,POLB inh,PI5P4K alpha inh,WRN helicase inh-2,TO DNA binding,BLM counter
CCCC(=O)Nc1nnc(SCc2cc(=O)n3ccccc3n2)s1,·,-4%[60.1 µM],-13%,11%,0%,·,·,·,·
COC(=O)Cn1nc(C)c2c(C)n(-c3ccccc3)nc2c1=O,·,-9%,?,·,13%,·,·,·,·
C=CCn1c(SCC(=O)c2ccc(O)c(O)c2)nnc1-c1ccc(C)cc1,?,?,?,?,·,-3,19µM*,-5%,?
COc1cccc(CNC(=O)C2CCCN(c3nnc(-n4c(C)ccc4C)s3)C2)c1OC (stereo not given),·,-7%,-17%,1%,-2%,·,·,·,·
CCc1cccc(NC(=O)COC(=O)c2cn(CC)c3nc(C)ccc3c2=O)c1,·,2%,5%,-7%,0%,·,·,·,·
C=CCc1cccc(/C=N/n2cnnc2)c1O,-9%,-30%,20%,6%,-1%,-1,·,·,·
COc1cc2c(cc1OC)-c1cc(NCc3ccccn3)nc(=O)n1CC2,45µM*,-1%,2.5µM*,-5%,1%,-3,-26%,-13%,-28%
CC(C)N1CCc2c(sc(NC(=O)c3cc4cc([N+](=O)[O-])ccc4s3)c2C(N)=O)C1,79µM*,-27%,26%,-19%,-22%,?,17µM*,17µM*,14µM*
COc1ccc(C(=O)CC2(O)C(=O)N(Cc3cccc(C(F)(F)F)c3)c3ccccc32)cc1 (stereo not given),·,9%,17%,-25%,0%,·,·,·,·
O=C1NN(c2ccccc2)C(=O)/C1=C\c1ccc2c(c1)OCO2,?,-3%,110%,2%,4%,2,·,·,·
COc1ccc(CN2CC(=O)N(c3ccc(C)c(C)c3)C2=S)cc1OC,?,?,-92%,-98%,3%,-87*,-8%,-4%,-4%
CCCCNc1c(-c2ccc(OC)c(SC3CCCCC3)c2)nc2ccc(C)cn12,-30%,-17%,-15%,-27%,·,17,·,·,·
COc1ccc(Nc2nc(N)c3cc(OC)c(OC)cc3n2)cc1,·,-9%,-12%,?,?,·,22µM*,?,22µM*
CN(C)CCCNc1cc(N2CCN(C3CCCCC3)CC2)c2noc3c2c1C(=O)c1ccccc1-3,·,-20%,41%,?,-22%,·,24µM*,213%,43µM*
Cc1ccc(NC(=O)c2ccc(Br)o2)cc1S(=O)(=O)N(C)C,-2%,6%,25%,-1%,13%,-19,·,·,·
CC1CCCN(Cc2c(O)ccc3c2O/C(=C\c2ccco2)C3=O)C1 (stereo not given),35µM*,35µM*,1.6µM*,45µM*,13µM*,?,-9%,331%,-27%
COc1ccc(N=C2NC(=O)/C(=C/c3ccco3)S2)cc1,-8%,-20%,?,-13%,?,-27,·,·,·
Cc1ccc2c(c1)c(/C=C/c1cc[n+](C)cc1)c(C)n2C,40µM*,0%,?,-1%,?,3,22µM*,i,-19%
Cc1ccc(Nc2nc3ccccc3c3nnc(C)n23)c(C)c1,·,-3%,36%,-10%,-21%,·,·,·,·
CCc1[nH]c(=O)[nH]c1C(C)S(=O)(=O)c1ccc(C)cc1 (stereo not given),?,-5%,52%,-8%,1%,-4,2%,1%,?
CCC(Cc1ccccc1)NC(=O)CSc1ccsc1[N+](=O)[O-] (stereo not given),1%,-1%,3%,-3%,-11%,0,·,·,·
Cc1ccccc1N=Cc1cc2c(cc1O)OC(N)=C(C#N)C2c1ccccc1 (stereo not given),?,?,-17%,?,31%,?,?,21%,?
Cc1cccc(-c2nc3scc(CCNC(=O)c4ccccc4Cl)n3n2)c1,·,2%[60.1 µM],-17%,-18%,10%,·,·,·,·
COC(=O)C(Cc1c[nH]c2ccccc12)NC(=O)c1cc(-c2ccc(OC)c(OC)c2)oc1C (stereo not given),89µM*,-26%,?,?,-17%,2,-25%,8%,-19%
COC1=C(Nc2ccc(C)cc2)C(=O)c2ccccc2C1=O,-28%,-16%,?,-14%,?,2,·,·,·
SMILES,WRN helicase inh-1,POLK inh,POLI inh,POLH inh,POLB inh,PI5P4K alpha inh,WRN helicase inh-2,TO DNA binding,BLM counter
COc1ccc(C(=O)Nc2nc(-c3ccc([N+](=O)[O-])cc3)c(-c3ccc(OC)cc3)s2)cc1,?,?,-6%,?,68%,7,-11%,5%,-11%
Cc1cccc(NC(=O)c2oc3ccc(S(=O)(=O)N4CCCCC4)cc3c2C)c1C,·,-5%[60.1 µM],-30%,-8%,29%,·,·,·,·
Cc1ccc(CNC(=O)C(=O)NCC(c2ccco2)S(=O)(=O)c2ccccc2)cc1 (stereo not given),·,-9%[60.1 µM],-1%,0%,-1%,·,·,·,·
CCOc1c(OC(C)=O)ccc(/C=C2\N=C(SCC)SC2=O)c1[N+](=O)[O-],-4%,-4%,7%,-14%,-5%,?,·,·,·
CC(Oc1ccccc1Cl)C(=O)Nc1ccc(S(=O)(=O)N2CCN(C)CC2)cc1 (stereo not given),32µM*,-3%,?,5%,·,-67*,-20%,-7%,-29%
COC(=O)C(CC(=O)c1ccc(Br)cc1)n1ccnc1 (stereo not given),·,-1%,1%,·,-1%,·,-15%,-11%,?
O=C(Nc1ccc(S(=O)(=O)Nc2ncccn2)cc1)c1ccc(S(=O)(=O)N2CCCC2)cc1,5%,3%,16%,-4%,-25%,-14,·,·,·
Cc1ccc(NC2c3ncccc3C(=O)N2c2ccccc2C)cc1C (stereo not given),45µM*,-11%,56µM*,-9%,21%,-1,2%,-3%,-16%
